Laboratory results as given in PubChem BioAssay (EPA / NIEHS).
Active and inactive are the calls of the source. How the source made its calls: active means hit-call score of the fitted dose curve at least 0.9, where 1 is the maximum; inactive means score below 0.9.

Read-out: Glutamate-cysteine ligase catalytic (GCLC), GCLC (gene 2729)
Test: LTEA_HepaRG_GCLC: Life Technologies and Expression Analysis (LTEA) Assay for Glutamate-cysteine ligase catalytic (GCLC) using HepaRG (AID 2283498)
Settings: mRNA level, 48 h; actives raise or lower the signal
Method in brief: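 Differentiated HepaRG cells exposed 48 h in serum-free induction medium, eight-point half-log series topping at 100 uM in 0.5% DMSO, duplicates. GCLC mRNA by qRT-PCR normalized to ACTB, GAPDH and POLR2A, fitted bidirectionally versus DMSO.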

SMILES	outcome	AC50
COc1cc(C=O)ccc1O	inactive	–
COC(=O)c1ccc(O)cc1	inactive	–
C=CCc1ccc(O)c(OC)c1	inactive	–
CN1CCN(Cc2cc(-c3ccc4[nH]c(=O)oc4c3)co2)[C@@H](c2ccc(F)cc2)C1	inactive	–
CC(=O)OC/C=C(\C)CCC=C(C)C	inactive	–
CCCCCCCCCCCC(=O)OC	inactive	–
Oc1ccc2c(c1)OC[C@@H](N1CCC(O)(c3ccc(F)cc3)CC1)[C@H]2O	inactive	–
O=C(OCCCCCOC(=O)c1ccccc1)c1ccccc1	–	0.543 µM (active)
NCC1(Cc2noc(=O)[nH]2)CCCCC1	inactive	–
CCCCOC(=O)CCCCCCCCC(=O)OCCCC	inactive	–
CCc1c(C(=O)NN2CCCCC2)nn(-c2ccc(Cl)cc2Cl)c1-c1ccc(Br)cc1	–	50 µM (active)
O=C(O)CCCCC(=O)O	inactive	–
Cc1c(C(=O)O)c(O)cc2c1C(=O)c1c(O)c([C@@H]3O[C@H](CO)[C@@H](O)[C@H](O)[C@H]3O)c(O)c(O)c1C2=O	inactive	–
Cc1ccc(C)c(O)c1C	inactive	–
OC[C@@H](O)[C@@H](O)[C@H](O)[C@H](O)CO	inactive	–
C1CCC(SSC2CCCCC2)CC1	inactive	–
Cc1oc(-c2ccccc2)nc1CCOc1cccc2c1ccn2CCC(=O)O	–	50 µM (active)
Cc1ccccc1Cl	inactive	–
c1cc(-c2ccncc2)ccn1	inactive	–
Cc1cc(=O)[nH]c(=S)[nH]1	inactive	–
Cc1cccc([N+](=O)[O-])c1C	inactive	–
CCCCCCOCCO	inactive	–
CC(CO)OC(C)CO (configuration not stated) (tested in a mixture with another compound)	inactive	–
O=C(O)Cc1ccccc1Nc1c(Cl)cccc1Cl	inactive	–
Cc1ccc(C(C)C)c(O)c1	inactive	–
CN1CCCC1=O	inactive	–
Nc1ccc2c(c1)C(=O)c1ccccc1C2=O	inactive	–
CC1=C(/C=C/C(C)=C/C=C/C(C)=C/CO)C(C)(C)CCC1	inactive	–
CCCCCCCCCCCCCO	inactive	–

Read-out: growth arrest and DNA damage 45 (GADD45G), GADD45G (gene 10912)
Test: LTEA_HepaRG_GADD45G: Life Technologies and Expression Analysis (LTEA) Assay for growth arrest and DNA damage 45 (GADD45G) using HepaRG (AID 2283499)
Settings: mRNA level, 48 h; actives raise or lower the signal
Method in brief: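 Concentration-response in HepaRG: 48 h dosing, 0.5% DMSO, highest level 100 uM. GADD45G expression by qRT-PCR, normalised to endogenous controls; bidirectional fit to DMSO.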

SMILES	outcome	AC50
COc1cc(C=O)ccc1O	inactive	–
COC(=O)c1ccc(O)cc1	inactive	–
C=CCc1ccc(O)c(OC)c1	inactive	–
CN1CCN(Cc2cc(-c3ccc4[nH]c(=O)oc4c3)co2)[C@@H](c2ccc(F)cc2)C1	–	71.9 µM (active)
CC(=O)OC/C=C(\C)CCC=C(C)C	inactive	–
CCCCCCCCCCCC(=O)OC	inactive	–
Oc1ccc2c(c1)OC[C@@H](N1CCC(O)(c3ccc(F)cc3)CC1)[C@H]2O	inactive	–
O=C(OCCCCCOC(=O)c1ccccc1)c1ccccc1	inactive	–
NCC1(Cc2noc(=O)[nH]2)CCCCC1	inactive	–
CCCCOC(=O)CCCCCCCCC(=O)OCCCC	inactive	–
CCc1c(C(=O)NN2CCCCC2)nn(-c2ccc(Cl)cc2Cl)c1-c1ccc(Br)cc1	–	41.6 µM (active)
O=C(O)CCCCC(=O)O	inactive	–
Cc1c(C(=O)O)c(O)cc2c1C(=O)c1c(O)c([C@@H]3O[C@H](CO)[C@@H](O)[C@H](O)[C@H]3O)c(O)c(O)c1C2=O	inactive	–
Cc1ccc(C)c(O)c1C	inactive	–
OC[C@@H](O)[C@@H](O)[C@H](O)[C@H](O)CO	inactive	–
C1CCC(SSC2CCCCC2)CC1	inactive	–
Cc1oc(-c2ccccc2)nc1CCOc1cccc2c1ccn2CCC(=O)O	–	90.2 µM (active)
Cc1ccccc1Cl	inactive	–
c1cc(-c2ccncc2)ccn1	inactive	–
Cc1cc(=O)[nH]c(=S)[nH]1	inactive	–
Cc1cccc([N+](=O)[O-])c1C	inactive	–
CCCCCCOCCO	inactive	–
CC(CO)OC(C)CO (configuration not stated) (tested in a mixture with another compound)	inactive	–
O=C(O)Cc1ccccc1Nc1c(Cl)cccc1Cl	inactive	–
Cc1ccc(C(C)C)c(O)c1	inactive	–
CN1CCCC1=O	inactive	–
Nc1ccc2c(c1)C(=O)c1ccccc1C2=O	–	3.17 µM (active)
CC1=C(/C=C/C(C)=C/C=C/C(C)=C/CO)C(C)(C)CCC1	inactive	–
CCCCCCCCCCCCCO	inactive	–

Read-out: Glutamate-cysteine ligase regulatory (GCLM), GCLM (gene 2730)
Test: LTEA_HepaRG_GCLM: Life Technologies and Expression Analysis (LTEA) Assay for Glutamate-cysteine ligase regulatory (GCLM) using HepaRG (AID 2283500)
Settings: mRNA level, 48 h; actives raise or lower the signal
Method in brief: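 Cells were plated, cultured 48 h, switched to serum-free induction medium, then dosed in duplicate for 48 h at eight half-log concentrations up to 100 uM. RNA was then profiled by qRT-PCR; gain or loss versus DMSO was fitted.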

SMILES	outcome	AC50
COc1cc(C=O)ccc1O	inactive	–
COC(=O)c1ccc(O)cc1	inactive	–
C=CCc1ccc(O)c(OC)c1	inactive	–
CN1CCN(Cc2cc(-c3ccc4[nH]c(=O)oc4c3)co2)[C@@H](c2ccc(F)cc2)C1	inactive	–
CC(=O)OC/C=C(\C)CCC=C(C)C	inactive	–
CCCCCCCCCCCC(=O)OC	inactive	–
Oc1ccc2c(c1)OC[C@@H](N1CCC(O)(c3ccc(F)cc3)CC1)[C@H]2O	inactive	–
O=C(OCCCCCOC(=O)c1ccccc1)c1ccccc1	–	1.57 µM (active)
NCC1(Cc2noc(=O)[nH]2)CCCCC1	inactive	–
CCCCOC(=O)CCCCCCCCC(=O)OCCCC	inactive	–
CCc1c(C(=O)NN2CCCCC2)nn(-c2ccc(Cl)cc2Cl)c1-c1ccc(Br)cc1	–	50 µM (active)
O=C(O)CCCCC(=O)O	inactive	–
Cc1c(C(=O)O)c(O)cc2c1C(=O)c1c(O)c([C@@H]3O[C@H](CO)[C@@H](O)[C@H](O)[C@H]3O)c(O)c(O)c1C2=O	inactive	–
Cc1ccc(C)c(O)c1C	inactive	–
OC[C@@H](O)[C@@H](O)[C@H](O)[C@H](O)CO	inactive	–
C1CCC(SSC2CCCCC2)CC1	inactive	–
Cc1oc(-c2ccccc2)nc1CCOc1cccc2c1ccn2CCC(=O)O	–	75.8 µM (active)
Cc1ccccc1Cl	inactive	–
c1cc(-c2ccncc2)ccn1	inactive	–
Cc1cc(=O)[nH]c(=S)[nH]1	inactive	–
Cc1cccc([N+](=O)[O-])c1C	inactive	–
CCCCCCOCCO	inactive	–
CC(CO)OC(C)CO (configuration not stated) (tested in a mixture with another compound)	inactive	–
O=C(O)Cc1ccccc1Nc1c(Cl)cccc1Cl	inactive	–
Cc1ccc(C(C)C)c(O)c1	inactive	–
CN1CCCC1=O	inactive	–
Nc1ccc2c(c1)C(=O)c1ccccc1C2=O	–	10.1 µM (active)
CC1=C(/C=C/C(C)=C/C=C/C(C)=C/CO)C(C)(C)CCC1	inactive	–
CCCCCCCCCCCCCO	inactive	–
